# Reference: ChEMBL document CHEMBL1961873, “Compounds: GSK PKIS; Assays: Nanosyn kinase panel” (2012)
# Assays:
# [1] = biological target: Dual specificity protein kinase CLK3 (Homo sapiens) (UniProt P49761); settings: at 1 µM;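 further: each value is the mean inhibition of CLK3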
# [2] = biological target: Dual specificity tyrosine-phosphorylation-regulated kinase 1A (Homo sapiens) (UniProt Q13627); settings: at 0.1 µM
# [3] = biological target: Dual specificity tyrosine-phosphorylation-regulated kinase 1A (Homo sapiens) (UniProt Q13627); settings: at 1 µM
# [4] = biological target: Dual specificity tyrosine-phosphorylation-regulated kinase 1B (Homo sapiens) (UniProt Q9Y463); settings: at 0.1 µM
# Chain of Dual specificity tyrosine-phosphorylation-regulated kinase 1B (Homo sapiens) (Q9Y463 whole entry, looked up): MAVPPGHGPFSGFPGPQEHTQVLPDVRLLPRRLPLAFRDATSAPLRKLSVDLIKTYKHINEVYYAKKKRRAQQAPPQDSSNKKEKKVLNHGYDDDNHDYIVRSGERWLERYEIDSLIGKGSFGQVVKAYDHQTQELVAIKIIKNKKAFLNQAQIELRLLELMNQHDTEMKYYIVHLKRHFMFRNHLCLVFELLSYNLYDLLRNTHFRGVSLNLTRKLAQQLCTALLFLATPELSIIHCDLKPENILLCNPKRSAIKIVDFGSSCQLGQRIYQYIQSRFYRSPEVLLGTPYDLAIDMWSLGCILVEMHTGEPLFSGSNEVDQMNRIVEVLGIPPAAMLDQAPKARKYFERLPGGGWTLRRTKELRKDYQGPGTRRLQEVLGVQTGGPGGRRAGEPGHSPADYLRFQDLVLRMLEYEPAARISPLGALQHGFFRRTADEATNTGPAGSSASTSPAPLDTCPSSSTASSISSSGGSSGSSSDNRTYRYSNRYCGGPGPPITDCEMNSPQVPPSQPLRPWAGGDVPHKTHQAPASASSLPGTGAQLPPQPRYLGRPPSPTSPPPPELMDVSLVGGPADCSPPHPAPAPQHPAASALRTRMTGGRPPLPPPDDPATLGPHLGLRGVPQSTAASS
# [5] = biological target: Dual specificity tyrosine-phosphorylation-regulated kinase 1B (Homo sapiens) (UniProt Q9Y463); settings: at 1 µM
# [6] = biological target: T1, Dual specificity tyrosine-phosphorylation-regulated kinase 2 (Homo sapiens) (UniProt Q92630); settings: at 0.1 µM
# T1 sequence (whole entry): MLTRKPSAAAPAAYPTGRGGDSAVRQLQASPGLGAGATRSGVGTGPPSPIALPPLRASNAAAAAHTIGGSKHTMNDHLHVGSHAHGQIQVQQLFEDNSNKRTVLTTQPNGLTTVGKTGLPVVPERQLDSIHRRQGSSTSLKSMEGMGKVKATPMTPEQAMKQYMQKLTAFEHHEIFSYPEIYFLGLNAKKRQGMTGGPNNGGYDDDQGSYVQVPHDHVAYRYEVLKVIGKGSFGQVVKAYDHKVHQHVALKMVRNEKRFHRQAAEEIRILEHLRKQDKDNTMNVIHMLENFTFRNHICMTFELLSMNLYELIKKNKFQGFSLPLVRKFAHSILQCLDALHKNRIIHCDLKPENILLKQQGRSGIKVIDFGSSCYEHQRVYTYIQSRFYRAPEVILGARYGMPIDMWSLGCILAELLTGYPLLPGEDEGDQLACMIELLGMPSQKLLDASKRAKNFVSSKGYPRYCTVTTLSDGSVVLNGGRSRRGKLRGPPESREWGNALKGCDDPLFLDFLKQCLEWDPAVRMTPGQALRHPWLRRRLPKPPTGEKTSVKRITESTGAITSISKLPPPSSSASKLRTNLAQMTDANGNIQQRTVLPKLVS
# [7] = biological target: T1, Dual specificity tyrosine-phosphorylation-regulated kinase 2 (Homo sapiens); settings: at 1 µM
# [8] = biological target: Glycogen synthase kinase-3 alpha (Homo sapiens) (UniProt P49840); settings: at 0.1 µM
# Chain of Glycogen synthase kinase-3 alpha (Homo sapiens) (P49840 2-483 limits assumed): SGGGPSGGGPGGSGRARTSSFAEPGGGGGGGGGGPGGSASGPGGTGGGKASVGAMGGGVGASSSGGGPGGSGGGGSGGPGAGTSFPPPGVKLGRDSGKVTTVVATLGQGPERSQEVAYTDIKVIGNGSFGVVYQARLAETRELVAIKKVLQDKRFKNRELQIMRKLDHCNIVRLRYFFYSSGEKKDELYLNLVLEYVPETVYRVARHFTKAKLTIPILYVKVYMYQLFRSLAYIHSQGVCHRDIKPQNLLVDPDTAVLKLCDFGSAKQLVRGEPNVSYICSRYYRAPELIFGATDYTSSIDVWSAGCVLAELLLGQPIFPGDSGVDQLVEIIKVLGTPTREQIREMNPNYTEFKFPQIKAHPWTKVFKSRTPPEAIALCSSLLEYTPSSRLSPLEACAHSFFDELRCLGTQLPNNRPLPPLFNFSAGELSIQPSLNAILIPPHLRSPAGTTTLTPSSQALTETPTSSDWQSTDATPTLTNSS
# [9] = biological target: Glycogen synthase kinase-3 alpha (Homo sapiens) (UniProt P49840); settings: at 1 µM
# [10] = biological target: Glycogen synthase kinase-3 beta (Homo sapiens) (UniProt P49841); settings: at 0.1 µM
# Chain of Glycogen synthase kinase-3 beta (Homo sapiens) (P49841 whole entry, looked up): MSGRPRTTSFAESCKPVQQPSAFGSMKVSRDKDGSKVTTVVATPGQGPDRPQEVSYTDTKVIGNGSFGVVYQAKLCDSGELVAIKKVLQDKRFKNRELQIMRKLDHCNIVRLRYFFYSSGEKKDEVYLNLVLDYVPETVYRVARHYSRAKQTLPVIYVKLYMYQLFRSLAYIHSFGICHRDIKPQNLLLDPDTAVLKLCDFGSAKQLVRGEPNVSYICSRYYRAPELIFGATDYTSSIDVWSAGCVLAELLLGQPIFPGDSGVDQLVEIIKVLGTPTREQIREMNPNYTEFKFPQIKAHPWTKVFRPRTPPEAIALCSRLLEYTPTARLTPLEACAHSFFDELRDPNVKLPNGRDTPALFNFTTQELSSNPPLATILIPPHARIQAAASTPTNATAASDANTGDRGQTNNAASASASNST
# [11] = biological target: Glycogen synthase kinase-3 beta (Homo sapiens) (UniProt P49841); settings: at 1 µM
# [12] = biological target: Homeodomain-interacting protein kinase 1 (Homo sapiens) (UniProt Q86Z02); settings: at 0.1 µM
# Chain of Homeodomain-interacting protein kinase 1 (Homo sapiens) (Q86Z02 whole entry, looked up): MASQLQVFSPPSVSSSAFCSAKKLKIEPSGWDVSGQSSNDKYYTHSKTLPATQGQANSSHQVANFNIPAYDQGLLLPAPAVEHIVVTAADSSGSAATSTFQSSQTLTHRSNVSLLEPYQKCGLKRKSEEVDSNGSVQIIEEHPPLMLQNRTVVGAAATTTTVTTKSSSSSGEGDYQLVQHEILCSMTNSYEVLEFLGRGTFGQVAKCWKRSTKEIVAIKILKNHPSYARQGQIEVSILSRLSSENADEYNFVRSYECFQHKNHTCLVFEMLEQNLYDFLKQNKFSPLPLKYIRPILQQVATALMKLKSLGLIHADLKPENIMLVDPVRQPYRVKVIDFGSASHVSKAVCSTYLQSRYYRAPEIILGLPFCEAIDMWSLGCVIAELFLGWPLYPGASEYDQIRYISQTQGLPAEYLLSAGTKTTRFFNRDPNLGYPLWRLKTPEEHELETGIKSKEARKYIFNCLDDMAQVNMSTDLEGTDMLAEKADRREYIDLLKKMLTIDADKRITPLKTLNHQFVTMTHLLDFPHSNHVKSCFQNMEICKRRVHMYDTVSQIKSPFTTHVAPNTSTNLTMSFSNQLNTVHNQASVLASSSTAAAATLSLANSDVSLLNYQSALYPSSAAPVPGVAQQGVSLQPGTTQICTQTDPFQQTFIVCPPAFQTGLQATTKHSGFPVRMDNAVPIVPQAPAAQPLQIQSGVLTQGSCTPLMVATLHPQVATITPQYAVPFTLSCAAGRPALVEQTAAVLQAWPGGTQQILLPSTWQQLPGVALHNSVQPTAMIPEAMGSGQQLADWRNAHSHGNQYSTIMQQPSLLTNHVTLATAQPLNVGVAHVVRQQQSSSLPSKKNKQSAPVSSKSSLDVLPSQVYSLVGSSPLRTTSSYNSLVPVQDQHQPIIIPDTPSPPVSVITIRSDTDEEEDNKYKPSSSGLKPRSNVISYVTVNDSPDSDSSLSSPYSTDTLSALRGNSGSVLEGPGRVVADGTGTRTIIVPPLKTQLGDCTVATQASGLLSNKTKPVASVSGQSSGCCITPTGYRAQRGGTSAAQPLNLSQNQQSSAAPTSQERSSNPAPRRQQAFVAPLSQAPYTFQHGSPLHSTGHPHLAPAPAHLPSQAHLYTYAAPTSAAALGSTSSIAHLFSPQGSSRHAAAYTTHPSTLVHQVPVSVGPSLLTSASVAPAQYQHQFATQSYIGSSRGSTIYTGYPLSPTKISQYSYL
# [13] = biological target: Homeodomain-interacting protein kinase 1 (Homo sapiens) (UniProt Q86Z02); settings: at 1 µM
# [14] = biological target: T2, Homeodomain-interacting protein kinase 4 (Homo sapiens) (UniProt Q8NE63); settings: at 0.1 µM
# T2 sequence (whole entry): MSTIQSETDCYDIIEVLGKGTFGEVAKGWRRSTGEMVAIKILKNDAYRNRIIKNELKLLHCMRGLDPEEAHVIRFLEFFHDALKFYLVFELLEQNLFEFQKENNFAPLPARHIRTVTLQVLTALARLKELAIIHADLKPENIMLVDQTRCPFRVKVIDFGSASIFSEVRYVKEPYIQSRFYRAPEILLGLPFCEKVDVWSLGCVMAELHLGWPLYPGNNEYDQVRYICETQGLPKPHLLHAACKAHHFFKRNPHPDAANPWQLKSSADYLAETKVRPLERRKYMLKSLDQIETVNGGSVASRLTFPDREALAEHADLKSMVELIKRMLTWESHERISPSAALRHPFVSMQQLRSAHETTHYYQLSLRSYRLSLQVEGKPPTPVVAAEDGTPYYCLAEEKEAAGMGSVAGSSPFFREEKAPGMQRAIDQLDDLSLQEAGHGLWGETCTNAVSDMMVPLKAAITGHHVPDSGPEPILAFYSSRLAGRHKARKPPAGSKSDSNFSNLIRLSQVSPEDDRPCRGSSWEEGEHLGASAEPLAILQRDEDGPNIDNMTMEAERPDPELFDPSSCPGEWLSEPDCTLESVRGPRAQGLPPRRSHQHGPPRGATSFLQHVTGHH
# [15] = biological target: T2, Homeodomain-interacting protein kinase 4 (Homo sapiens); settings: at 1 µM
# [16] = biological target: Mitogen-activated protein kinase 9 (Homo sapiens) (UniProt P45984); settings: at 0.1 µM
# Chain of Mitogen-activated protein kinase 9 (Homo sapiens) (P45984 whole entry, looked up): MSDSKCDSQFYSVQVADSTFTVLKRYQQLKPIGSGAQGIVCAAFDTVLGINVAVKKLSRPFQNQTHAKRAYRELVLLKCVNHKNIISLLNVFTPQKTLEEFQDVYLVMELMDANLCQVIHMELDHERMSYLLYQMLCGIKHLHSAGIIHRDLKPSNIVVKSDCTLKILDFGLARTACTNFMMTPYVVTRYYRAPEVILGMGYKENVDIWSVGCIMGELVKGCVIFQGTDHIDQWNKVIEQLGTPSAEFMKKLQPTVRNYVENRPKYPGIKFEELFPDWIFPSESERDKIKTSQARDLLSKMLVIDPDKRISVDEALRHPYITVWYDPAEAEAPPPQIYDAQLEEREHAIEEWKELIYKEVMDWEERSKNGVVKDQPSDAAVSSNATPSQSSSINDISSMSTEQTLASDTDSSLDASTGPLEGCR
# [17] = biological target: Mitogen-activated protein kinase 9 (Homo sapiens) (UniProt P45984); settings: at 1 µM
# [18] = biological target: Mitogen-activated protein kinase 1 (Homo sapiens) (UniProt P28482); settings: at 0.1 µM
# Chain of Mitogen-activated protein kinase 1 (Homo sapiens) (P28482 whole entry): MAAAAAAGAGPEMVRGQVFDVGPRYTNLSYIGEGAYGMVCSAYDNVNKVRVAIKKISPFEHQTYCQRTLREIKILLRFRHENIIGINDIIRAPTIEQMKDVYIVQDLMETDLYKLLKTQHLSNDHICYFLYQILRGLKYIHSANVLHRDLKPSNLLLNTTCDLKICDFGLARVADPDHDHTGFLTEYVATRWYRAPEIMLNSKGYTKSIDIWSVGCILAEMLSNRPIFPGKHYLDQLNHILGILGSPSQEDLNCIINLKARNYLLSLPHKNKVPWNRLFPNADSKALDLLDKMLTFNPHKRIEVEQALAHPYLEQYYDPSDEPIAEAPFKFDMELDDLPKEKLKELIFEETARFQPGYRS
# [19] = biological target: Mitogen-activated protein kinase 1 (Homo sapiens) (UniProt P28482); settings: at 1 µM
# [20] = biological target: Mitogen-activated protein kinase 3 (Homo sapiens) (UniProt P27361); settings: at 0.1 µM;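 further: each value is a mean inhibition figure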
# Chain of Mitogen-activated protein kinase 3 (Homo sapiens) (P27361 whole entry): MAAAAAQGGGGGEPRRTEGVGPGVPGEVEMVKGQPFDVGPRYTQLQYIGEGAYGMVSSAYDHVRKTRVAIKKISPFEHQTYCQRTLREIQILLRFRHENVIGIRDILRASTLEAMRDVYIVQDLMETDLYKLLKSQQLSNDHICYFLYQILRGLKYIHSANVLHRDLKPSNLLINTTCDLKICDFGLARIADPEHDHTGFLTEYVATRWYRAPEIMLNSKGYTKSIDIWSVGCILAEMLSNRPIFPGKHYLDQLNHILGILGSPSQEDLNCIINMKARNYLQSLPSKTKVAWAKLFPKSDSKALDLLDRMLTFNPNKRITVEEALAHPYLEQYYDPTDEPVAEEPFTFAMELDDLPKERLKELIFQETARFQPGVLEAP
# Chain of Dual specificity protein kinase CLK3 (Homo sapiens) (P49761 whole entry, looked up): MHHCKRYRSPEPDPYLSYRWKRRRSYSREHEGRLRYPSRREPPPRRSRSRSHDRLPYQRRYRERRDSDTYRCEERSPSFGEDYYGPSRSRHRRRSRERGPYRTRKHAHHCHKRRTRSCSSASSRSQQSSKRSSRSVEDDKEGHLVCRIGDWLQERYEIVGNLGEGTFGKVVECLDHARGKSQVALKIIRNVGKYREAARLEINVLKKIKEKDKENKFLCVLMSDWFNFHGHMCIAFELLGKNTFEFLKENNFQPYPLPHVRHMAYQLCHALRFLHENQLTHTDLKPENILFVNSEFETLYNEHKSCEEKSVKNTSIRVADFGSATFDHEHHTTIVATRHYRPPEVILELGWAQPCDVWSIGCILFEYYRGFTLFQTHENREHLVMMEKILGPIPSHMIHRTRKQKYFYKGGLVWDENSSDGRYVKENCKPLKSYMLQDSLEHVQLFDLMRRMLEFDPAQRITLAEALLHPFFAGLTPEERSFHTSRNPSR
Compound,inhibition [1],inhibition [2],inhibition [3],inhibition [4],inhibition [5],inhibition [6],inhibition [7],inhibition [8],inhibition [9],inhibition [10],inhibition [11],inhibition [12],inhibition [13],inhibition [14],inhibition [15],inhibition [16],inhibition [17],inhibition [18],inhibition [19],inhibition [20]
CCCN1CCC=C(c2ccc(Nc3nc(Nc4ccccc4C(N)=O)c4cc[nH]c4n3)c(C)c2)C1,6.97%,56.2%,92.3%,39.5%,71.1%,8.53%,44.2%,5.89%,28.1%,3.05%,17.1%,16.3%,59.6%,15.1%,56.5%,46.5%,84.9%,6.87%,29.5%,6.39%
Nc1nc(-c2ccccn2)c(-c2ccc3ncccc3n2)s1,4.76%,7.05%,18.3%,3.14%,8.56%,2.04%,4.58%,3.86%,12.8%,3.76%,8.29%,4.06%,10.3%,3.92%,10.1%,2.16%,2.28%,1.86%,2.54%,1.83%
CCn1c(-c2nonc2N)nc2c(C#CC(C)(C)O)nc(OC[C@@H](N)c3ccccc3)cc21,0.8%,-0.38%,5.33%,1.06%,4.19%,-1.52%,-0.54%,37.4%,78.5%,32.1%,76%,1.19%,13.3%,1.04%,8.34%,-0.01%,-0.83%,-1.1%,3.38%,-3.17%
CCn1c(-c2nonc2N)nc2cncc(C(=O)N3CCNCC3)c21,1.12%,3.49%,4.33%,0.28%,-0.73%,4.35%,7.99%,2.98%,2.61%,1.93%,1.94%,-1.03%,0.35%,-0.43%,0.6%,5.31%,8.83%,8.16%,7.48%,6.65%
[O-][S+]1CCN(Cc2ccc(-c3ccc4ncnc(Nc5ccc(OCc6ccccc6)c(F)c5)c4c3)o2)CC1,11.2%,2.61%,2.98%,1.09%,1.08%,1.63%,3.4%,0.27%,2.88%,-0.3%,1.56%,-3.01%,2.83%,1.06%,5.51%,4.53%,4.55%,0.52%,2.92%,1.89%
COc1cc(C=NNc2ncnc3c2cnn3-c2ccccc2)ccc1O,9.46%,4.3%,28.8%,1.97%,11%,5.08%,23.7%,47.7%,79.2%,41.6%,78.1%,3.83%,28.3%,10.8%,39.6%,2.12%,6.67%,2.39%,2.08%,1.28%
Cc1nn(C)c2cc(N(C)c3ccnc(Nc4cccc(S(N)(=O)=O)c4)n3)ccc12,3.34%,0.4%,0.86%,-1.86%,-1.3%,2.83%,2.82%,1.79%,3.95%,0.37%,5.82%,-3.06%,-2.18%,-1.56%,4.09%,3.35%,10.2%,2.91%,4.88%,2.88%
COc1cccc(-n2ncc3c(N/N=C/c4cccc(F)c4)ncnc32)c1,-0.14%,2.01%,25.9%,-1.44%,14.9%,4.29%,16.8%,54.5%,75.2%,44.7%,72.7%,-2.11%,20.6%,0.87%,21.3%,1.23%,4.69%,1.94%,3.29%,1.61%
Fc1cccc(COc2ccc(Nc3ncnc4cc(-c5ccc[nH]5)sc34)cc2Cl)c1,-1.03%,-2.81%,-0.45%,-3.77%,-3.25%,1.57%,1.07%,-2.13%,2.99%,-2.64%,1.92%,-5.52%,-2.5%,-1.95%,2.7%,2.73%,3.15%,3.5%,4.2%,0.89%
Fc1cccc(COc2ccc(Nc3ncnc4sc(-c5cccs5)cc34)cc2Cl)c1,-0.15%,1.88%,6.51%,1.39%,2.06%,-1.01%,1.17%,1.69%,6.14%,1.97%,5.88%,-5.41%,2.04%,0.33%,1.31%,0.62%,1.01%,2.17%,1.6%,1.1%
NC(=O)c1cccc(Nc2nccc(Nc3cccc4[nH]ncc34)n2)c1,8.54%,3.35%,22.1%,5.54%,28.3%,-1.74%,7.45%,8.87%,42.1%,8.67%,35%,1.13%,7.88%,3.21%,21.2%,-6.25%,4.55%,-3.75%,-0.34%,-3.05%
CC(C)=Cc1cccc2c1/C(=N/Nc1ccc(S(N)(=O)=O)cc1)C(=O)N2,1.83%,-1.42%,2.34%,0.57%,5.61%,0.58%,2.29%,13.8%,53.5%,7.42%,44%,2.49%,10.8%,1.38%,6.2%,-0.73%,6.66%,-0.23%,0.78%,0.6%
CC1=C(C(=O)Nc2ccc3[nH]ncc3c2)C(c2ccc(F)cc2)NC(=O)N1 (stereo not given),1.47%,1.78%,1.58%,-0.22%,3.29%,0.94%,2.08%,-0.66%,-0.33%,-0.1%,1.6%,-0.95%,-0.69%,-0.2%,-0.66%,1.75%,0.78%,1.62%,4.83%,2.23%
